Seven compounds from PubChem BioAssay can be followed below.

Each structure is given as a SMILES string. Several values for one entry are separate records, joined by “and”; a condition that tells them apart may be missing. Equal entries are not always repeated. Some structures have more than one record in an assay (separate samples or runs), and their calls can disagree. Activity calls are given as the source filed them. Unless noted, no rule for the calls is given here.

Assay [1] can be described thus: compounds binding Alexa647 anti-His antibody – biochemical, small-molecule microarray, 635 nm fluorescence, artefact control for SMM control protein annotation, primary screen (AID 1128).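 Also: score merges feature fluorescence with signal-to-noise for each printed compound spot.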 Conditions: higher = more signal.
Assay [2] deals with Human papillomavirus type 1a E7 protein (residues 1-88). Description: HPV1a E7 small-molecule binders, primary screen, biochemical, small-molecule microarray, residues 1-88, 635 nm (AID 1129). Conditions: small-molecule microarray binding, fluorescence 635 nm; higher = more signal.
Assay [3] concerns the target Focal adhesion kinase 1 (Homo sapiens) (UniProt Q05397). Description: PTK2 protein binding on printed compound slides – biochemical, small-molecule microarray, 635/667 nm fluorescence, BSA, DTT, primary screen (AID 1130).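 Also: composite of spot emission at 667 nm and signal to noise over triplicate slides.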 Conditions: 635 nm fluorescence, higher = more signal.
In assay [4] the test system is Fibrinogen (Alexa647-labelled). The assay can be described thus: Alexa647-fibrinogen binding to printed small molecules – biochemical, small-molecule microarray, 635/667 nm fluorescence, artefact control for SMM control-protein annotation, profiling panel (AID 1131).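 Also: z-score merges 667 nm fluorescence with per-spot signal-to-noise over triplicate slides.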 The following applies: fibrinogen-A647 binding fluorescence, higher = more signal.
Assay [5] concerns the target Follistatin (Homo sapiens) (UniProt P19883). The assay can be described thus: FST protein binding to printed compounds – biochemical, small-molecule microarray, 635/667 nm fluorescence, primary screen (AID 1132). Conditions: 635 nm fluorescence, higher = more signal.
Assay [6] deals with Fibroblast growth factor 2 (Homo sapiens) (UniProt P09038). The assay can be described thus: basic fibroblast growth factor binding to printed compounds – biochemical, small-molecule microarray, 635/667 nm fluorescence, primary screen (AID 1133). Conditions: FGF2, fluorescence 635/667, higher = more signal.
Sequence of Fibroblast growth factor 2 (Homo sapiens) (P09038 whole entry, looked up): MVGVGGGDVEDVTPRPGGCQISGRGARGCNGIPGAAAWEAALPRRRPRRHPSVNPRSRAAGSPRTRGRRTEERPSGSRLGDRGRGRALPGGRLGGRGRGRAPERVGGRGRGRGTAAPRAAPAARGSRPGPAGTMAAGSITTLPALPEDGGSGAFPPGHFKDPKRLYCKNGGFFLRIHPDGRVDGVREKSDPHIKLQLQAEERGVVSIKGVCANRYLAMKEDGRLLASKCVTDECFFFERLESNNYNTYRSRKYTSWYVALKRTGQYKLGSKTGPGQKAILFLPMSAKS
Assay [7] in a line: JC-1 mitochondrial potential readout, lung cancer cells – cell-based, A549, JC-1 fluorescence, basal, 24 h, 100 nL, profiling panel (AID 1138).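 Also: A549 lung adenocarcinoma cells under basal conditions with no added stimulus; test concentration not given here.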 The following applies: higher = more signal.
In a further assay the test system is Lefty1. Description: Lefty1 protein binding to printed compounds – biochemical, small-molecule microarray, 635/667 nm fluorescence, primary screen (AID 1139). Conditions: fluorescence 635/667, higher = more signal.
Assay [8] relates to wheat germ agglutinin (Triticum aestivum), Alexa647-labelled. Description: Alexa647-WGA lectin binding to printed small molecules – biochemical, small-molecule microarray, 635/667 nm fluorescence, artefact control for SMM control-protein annotation, profiling panel (AID 1140).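 Also: score merges 667 nm feature emission with signal to noise over triplicate slides.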 Conditions: WGA-A647 binding, 635 nm fluorescence, higher = more signal.
The target of assay [9] is Luciferin 4-monooxygenase (Photinus pyralis) (UniProt P08659). The assay can be described thus: inhibition of purified Photinus pyralis luciferase – biochemical, luminescence, purified enzyme, 2006 set, primary screen (AID 1141).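 Also: cell-free assay with purified firefly luciferase at 100 ng per well in PBS; test concentration not given here.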 Conditions: purified firefly luciferase, SteadyGlo luminescence, 30 min; higher = more signal, called active from +8 up or from −8 down.
Sequence of Luciferin 4-monooxygenase (Photinus pyralis) (P08659 whole entry, looked up): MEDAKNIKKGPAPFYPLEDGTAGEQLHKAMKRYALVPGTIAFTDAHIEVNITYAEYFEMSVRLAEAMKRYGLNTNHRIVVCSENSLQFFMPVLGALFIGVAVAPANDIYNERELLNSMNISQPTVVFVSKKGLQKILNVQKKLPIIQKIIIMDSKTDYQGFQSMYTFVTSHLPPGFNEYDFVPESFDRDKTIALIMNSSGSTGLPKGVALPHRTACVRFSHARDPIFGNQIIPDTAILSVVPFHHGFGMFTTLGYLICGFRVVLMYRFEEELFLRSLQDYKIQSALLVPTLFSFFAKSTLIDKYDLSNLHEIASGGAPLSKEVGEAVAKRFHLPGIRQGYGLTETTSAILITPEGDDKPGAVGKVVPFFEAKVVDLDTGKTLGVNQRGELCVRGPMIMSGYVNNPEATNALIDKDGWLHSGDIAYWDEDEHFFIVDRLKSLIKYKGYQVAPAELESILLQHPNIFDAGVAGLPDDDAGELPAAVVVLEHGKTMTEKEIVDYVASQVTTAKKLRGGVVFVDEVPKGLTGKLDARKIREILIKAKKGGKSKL
Assay [10] deals with Wnt5a (protein binding on small-molecule microarray). The assay can be described thus: small molecules binding Wnt5a protein – biophysical, small-molecule microarray, 635/667 nm fluorescence, primary screen (AID 1142).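 Also: fluorescence read at 667 nm with signal to noise per printed feature.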 Conditions: 635 nm fluorescence, higher = more signal.
Assay [11] is described as follows: ATP-based viability of Huh7 replicon cells – cell-based, CellTiter-Glo luminescence, basal, 48 h, cytotoxicity control for HCV replication inhibitor project, primary screen (AID 1143).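 Also: Huh7 hepatoma cells carrying a hepatitis C replication reporter with no stimulus; test concentration not given here.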 The following applies: higher = more signal, called active from +8 up or from −8 down.
Assay [12] in a line: Pseudomonas biofilm growth suppression – PAO1 strain, BacTiter-Glo luminescence, LB-PBS, primary screen (AID 1144). The following applies: P. aeruginosa PAO1 biofilm, 12 h, higher = more signal.
Assay [13] in a line: basal CRE-LacZ reporter activity in PC12 – cell-based, unstimulated, primary screen (AID 1145). Conditions: no forskolin, luminescence, 4.5 h, higher = more signal, called active from +8 up or from −8 down.
Assay [14] is described as follows: forskolin-driven CRE-LacZ activity in PC12 – cell-based, CRE-LacZ reporter, forskolin-stimulated, primary screen (AID 1146).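 Also: PC12 cells with 6xCRE LacZ reporter stimulated by forskolin 10 µM; beta-galactosidase reporter signal reflecting CREB driven transcription.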 The following applies: luminescence, 4.5 h, higher = more signal, called active from +8 up or from −8 down.
Assay [15] addresses Streptavidin (Streptomyces avidinii) (UniProt P22629). Description: compounds binding control protein streptavidin – biophysical, small-molecule microarray, 635/667 nm fluorescence, artefact control for SMM compound annotation, primary screen (AID 1147).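 Also: signal reflects streptavidin binding to arrayed compounds as a control protein.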 The following applies: higher = more signal.
Assay [16] can be described thus: probe aInhba binding on compound microarray – biochemical, small-molecule microarray, 635/667 nm fluorescence, primary screen (AID 1148).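 Also: score merges 667nm spot fluorescence with signal-to-noise for antibody binding to printed compounds.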 Conditions: higher = more signal.
For assay [17], the target named is Torsin-1A (Homo sapiens) (UniProt O14656). The assay can be described thus: TOR1A wild-type binding on microarray – cell lysate, small-molecule microarray, lysate, 635/667 nm, primary screen (AID 1149). The following applies: COS7 hTOR1A-WT lysate, 635 nm fluorescence, higher = more signal.
Sequence of Torsin-1A (Homo sapiens) (O14656 whole entry, looked up): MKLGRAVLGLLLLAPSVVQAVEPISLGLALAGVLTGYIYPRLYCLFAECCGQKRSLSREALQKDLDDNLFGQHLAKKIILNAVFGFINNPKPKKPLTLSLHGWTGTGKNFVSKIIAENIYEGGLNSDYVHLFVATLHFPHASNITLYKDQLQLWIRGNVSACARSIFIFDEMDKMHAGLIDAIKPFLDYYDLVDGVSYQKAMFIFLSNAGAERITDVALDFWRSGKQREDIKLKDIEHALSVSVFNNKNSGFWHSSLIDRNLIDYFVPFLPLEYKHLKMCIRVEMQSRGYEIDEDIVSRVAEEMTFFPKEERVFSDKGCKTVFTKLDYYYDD
For assay [18] the target is unchanged. Description: torsin A mutant lysate binding on microarrays – cell lysate, small-molecule microarray, COS7 lysate, 635/667 nm fluorescence, primary screen (AID 1150).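 Also: score pools 667 nm emission and signal to noise measuring lysate protein binding.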 Conditions: COS7 hTOR1A mutant lysate, 635 nm fluorescence, higher = more signal.
The test system of assay [19] is Sonic hedgehog protein (Shh). Description: Sonic hedgehog microarray binding compounds – biochemical, small-molecule microarray, 635/667 nm fluorescence, primary screen (AID 1151).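 Also: Shh protein binding to compounds spotted on small-molecule microarray slides; score combines spot fluorescence intensity with signal-to-noise across triplicate slides.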 The following applies: 635 nm fluorescence, higher = more signal.

Sequence of Follistatin (Homo sapiens) (P19883 whole entry, looked up): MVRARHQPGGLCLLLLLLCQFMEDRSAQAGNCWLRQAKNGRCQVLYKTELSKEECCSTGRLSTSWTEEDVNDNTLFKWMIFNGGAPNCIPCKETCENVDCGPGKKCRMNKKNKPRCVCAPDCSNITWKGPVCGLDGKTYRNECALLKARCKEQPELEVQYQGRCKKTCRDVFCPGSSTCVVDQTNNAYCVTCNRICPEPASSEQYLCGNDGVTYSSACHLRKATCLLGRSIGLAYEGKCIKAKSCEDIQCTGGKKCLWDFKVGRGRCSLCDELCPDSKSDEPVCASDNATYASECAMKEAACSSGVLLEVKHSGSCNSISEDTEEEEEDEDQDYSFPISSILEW
Sequence of Streptavidin (Streptomyces avidinii) (P22629 whole entry, looked up): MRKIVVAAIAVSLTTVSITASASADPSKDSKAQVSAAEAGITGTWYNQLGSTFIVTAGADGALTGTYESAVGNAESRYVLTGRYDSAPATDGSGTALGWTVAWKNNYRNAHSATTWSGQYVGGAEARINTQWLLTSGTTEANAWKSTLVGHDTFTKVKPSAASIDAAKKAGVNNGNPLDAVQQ
Sequence of Focal adhesion kinase 1 (Homo sapiens) (Q05397 whole entry, looked up): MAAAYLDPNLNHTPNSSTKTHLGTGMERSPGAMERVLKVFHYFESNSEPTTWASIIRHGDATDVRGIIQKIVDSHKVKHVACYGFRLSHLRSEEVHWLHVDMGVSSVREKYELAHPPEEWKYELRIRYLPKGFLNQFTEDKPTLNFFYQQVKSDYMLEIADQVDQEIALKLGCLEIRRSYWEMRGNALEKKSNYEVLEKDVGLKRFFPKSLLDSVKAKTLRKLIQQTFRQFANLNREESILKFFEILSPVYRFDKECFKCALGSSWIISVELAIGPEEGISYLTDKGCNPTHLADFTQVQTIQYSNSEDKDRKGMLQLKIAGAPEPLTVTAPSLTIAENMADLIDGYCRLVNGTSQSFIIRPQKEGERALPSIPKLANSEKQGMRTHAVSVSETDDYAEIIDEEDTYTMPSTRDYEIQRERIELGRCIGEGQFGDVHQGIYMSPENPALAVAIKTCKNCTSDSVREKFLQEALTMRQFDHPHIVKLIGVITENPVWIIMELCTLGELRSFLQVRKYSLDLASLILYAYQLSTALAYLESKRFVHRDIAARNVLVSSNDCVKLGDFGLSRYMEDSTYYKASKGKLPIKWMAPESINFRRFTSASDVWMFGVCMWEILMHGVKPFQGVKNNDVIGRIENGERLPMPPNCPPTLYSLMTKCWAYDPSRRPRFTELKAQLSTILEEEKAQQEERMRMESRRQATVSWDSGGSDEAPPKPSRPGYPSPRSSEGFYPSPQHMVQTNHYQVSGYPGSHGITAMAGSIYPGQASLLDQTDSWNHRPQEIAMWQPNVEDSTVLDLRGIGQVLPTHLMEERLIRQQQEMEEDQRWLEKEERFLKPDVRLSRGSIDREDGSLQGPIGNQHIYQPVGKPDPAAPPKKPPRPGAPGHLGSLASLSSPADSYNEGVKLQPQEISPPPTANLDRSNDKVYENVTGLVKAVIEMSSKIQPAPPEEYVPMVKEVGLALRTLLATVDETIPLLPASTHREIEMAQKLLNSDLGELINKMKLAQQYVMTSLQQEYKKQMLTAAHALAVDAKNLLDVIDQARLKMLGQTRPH

In the case of `COC(=O)C1=C(C)N(Cc2ccccc2)C2=C3C(=O)N(C)C(=O)[C@@H]3[C@@](O)(C(=O)OC)C(=O)N2[C@@H]1c1ccccc1`, the composite z-score in [1] was 0.21 and -0.0385; in assay [2] it was 0.311 and 0.614; in [3], 0.128 and 0.276; in [4], 0.269 and 0.335; in [5], 0.355 and 0.223; in assay [6], 0.55 and 0.24. The composite z-score is -0.0227 and 0.627 in the assay with Lefty1; 0.129 and -0.0358 in [8]; 0.147 and 0.126 in assay [10]; 0.378 and 0.131 in assay [15]; 0.038 and 0.0173 in assay [16]; 0.154 and 0.161 in the assay with Torsin-1A (Homo sapiens) [17]. Also, the composite z-score with Torsin-1A (Homo sapiens) [18] is 0.491 and 0.207; in [19], -0.004 and 0.436. Moreover, the z-score in assay [7] is 0.286 and 0.239; in assay [9], -0.598 (inactive) and -2.38 (inactive); in assay [11], 0.961 (inactive) and -0.294 (inactive); in assay [12], -0.153 (inactive) and -0.448 (inactive); in assay [13] it was 2.18 (inactive) and 0.992 (inactive); in assay [14] it was -0.152 (inactive) and -0.755 (inactive).

Consider `CC(C)=NOCc1ccc(-c2cn([C@@H]3COC[C@H]3O)nn2)cc1`, for which the composite z-score in assay [1] was 1.03; in assay [2], 0.245; in [3], -0.115; in [4] it was -0.4; in assay [5], 0.218; in assay [6], 0.299. Also, the composite z-score in the assay with Lefty1 is 0.402; in assay [8], -0.132; in assay [10] it was 0.184; in [15], 0.562; in [16], -0.128; in the assay with Torsin-1A (Homo sapiens) [17] it was 0.538. For the same compound, the composite z-score with Torsin-1A (Homo sapiens) [18] worked out at 0.162; in [19], 0.169. In addition, the z-score is 0.11 in assay [7]; -1.12 (inactive) in [9]; 0.164 (inactive) in [11]; 1.08 (inactive) in assay [12]; 1.47 (inactive) in assay [13]; 0.607 (inactive) in assay [14].

As to `CCCC[C@@H]1CN2[C@H](c3ccc(Br)cc3)[C@@H](C)CC[C@H]2C(=O)O1`, the composite z-score is -0.408 and 2.44 in assay [1]; -0.535 and -0.105 in [2]; -0.0211 and 0.0131 in assay [3]; -0.167 and 0.546 in assay [4]; 0.0438 and -0.0845 in [5]; 0.186 and 0.0412 in assay [6]. Besides, the composite z-score with Lefty1 is -0.128 and 0.0556; in [8], -0.22 and 0.313; in assay [10], -0.134 and -0.107; in assay [15], -0.13 and 0.159; in assay [16] it was -0.261 and -0.0531; with Torsin-1A (Homo sapiens) [17] it was 0.0781 and 0.436. Moreover, the composite z-score in the assay with Torsin-1A (Homo sapiens) [18] was 0.516 and -0.16; in assay [19], 0.11 and 0.152. Also, the z-score in assay [7] is 0.5 and 0.647; in [9] it was -0.052 (inactive) and -1.79 (inactive); in [11], -0.394 (inactive) and -0.261 (inactive); in assay [12], -0.379 (inactive) and -0.292 (inactive); in assay [13], -0.343 (inactive) and 0.285 (inactive); in assay [14], 0.903 (inactive) and 0.466 (inactive).

As to `C=CCN(Cc1ccccc1)C(=O)C1N(c2c(Cl)cccc2CO)C(=O)C2C(C(=O)O)C3C=CC21O3` (stereo not given), the composite z-score in assay [1] is -1.57 and -1.25; in [2], -2.28 and -0.762; in assay [3] it was -1.12 and -0.942; in assay [4] it was -1.61 and -1.28; in [5], -2.48 and -2.78; in assay [6], -1.21 and -1.62. The composite z-score in the assay on Lefty1 was -3.16 and -3; in assay [8] it was -1.9 and -1.22; in assay [10] it was -0.597 and -1.05; in assay [15], -1.38 and -2.19; in assay [16], -0.182 and -0.364; with Torsin-1A (Homo sapiens) [17], -0.986 and -1.77. The composite z-score is -1.2 and -1.14 with Torsin-1A (Homo sapiens) [18]; -0.796 and -0.69 in assay [19]. The z-score in [7] is 1.29 and -0.936; in assay [9] it was -1.28 (inactive) and 1.17 (inactive); in assay [11], -0.634 (inactive) and -0.0943 (inactive); in [12], -2.23 (inactive) and -0.0736 (inactive); in assay [13], -0.619 (inactive) and -0.216 (inactive); in assay [14], -1.1 (inactive) and 0.577 (inactive).

Regarding `C=CCN1C(=O)[C@]2(O[C@H](CCn3cc(CCO)nn3)[C@@H]([Si](C)(C)c3ccc(OC)cc3)[C@@H]2C)c2cc(N3C(=O)c4cccc5cccc3c45)ccc21`, the composite z-score in assay [1] is 0.783 and 1.59; in assay [2] it was 1.14 and 1.08; in assay [3] it was 0.216 and 0.369; in assay [4], 0.57 and 0.583; in assay [5] it was 0.687 and 0.0673; in assay [6], 0.296 and 0.381. The composite z-score is 0.794 and 0.721 in the assay with Lefty1; 0.532 and 0.53 in [8]; 0.684 and 0.279 in assay [10]; 0.377 and 0.732 in assay [15]; -0.0719 and -0.0986 in assay [16]; 0.317 and 0.0769 with Torsin-1A (Homo sapiens) [17]. For the same compound, the composite z-score with Torsin-1A (Homo sapiens) [18] is 0.398 and 0.254; in [19], 1.21 and 1.38. The z-score in [7] is -1.09 and -0.743; in assay [9] it was -0.511 (inactive) and 0.185 (inactive); in [11] it was -8.04 (active) and -7.97 (inactive); in assay [12], -0.475 (inactive) and -0.111 (inactive); in assay [13] it was 29.7 (active) and 37.9 (active); in assay [14], -4.15 (inactive) and -3.89 (inactive).

For `CCN1C(=O)[C@H]2[C@H]3[C@H](O)[C@H](O)CC(=NOC)[C@@H]3CC[C@H]2C1=O`, the composite z-score in assay [1] is -0.121; in [2], -0.805; in assay [3] it was -0.384; in assay [4], 0.245; in assay [5] it was 0.0723; in [6] it was -0.0102. Further, the composite z-score is 0.164 with Lefty1; 0.299 in [8]; -0.254 in assay [10]; -0.125 in assay [15]; -0.0762 in assay [16]; -0.477 with Torsin-1A (Homo sapiens) [17]. In addition, the composite z-score with Torsin-1A (Homo sapiens) [18] is -0.115; in assay [19], -0.13. The z-score in assay [7] was 1.16; in [9], -0.554 (inactive); in [11], 0.359 (inactive); in assay [12], -1.16 (inactive); in assay [13], -1.12 (inactive); in assay [14], -0.154 (inactive).

With `C[C@@H]1CC[C@H]2C(=O)NC[C@@H](O)CN2[C@H]1c1ccc(Br)cc1`, the composite z-score in assay [1] is -0.035 and -0.372; in assay [2], -0.165 and -0.298; in assay [3], 0.0377 and -0.438; in assay [4], -0.0102 and 0.0552; in [5] it was -0.175 and -0.142; in [6], 0.0825 and 0.314. Besides, the composite z-score with Lefty1 was 0.396 and 0.0488; in assay [8], -0.2 and -0.0411; in [10], -0.0755 and 0.0111; in assay [15], -0.161 and -0.289; in assay [16], -0.0762 and -0.128; with Torsin-1A (Homo sapiens) [17] it was 0.0335 and 0.266. The composite z-score in the assay with Torsin-1A (Homo sapiens) [18] is 0.0464 and -0.352; in [19], 0.264 and -0.0212. Besides, the z-score is -0.386 and 1.68 in [7]; 0.29 (inactive) and -0.467 (inactive) in assay [9]; 0.3 (inactive) and 0.139 (inactive) in [11]; 0.721 (inactive) and 0.543 (inactive) in assay [12]; 0.649 (inactive) and 0.108 (inactive) in assay [13]; 0.797 (inactive) and 0.187 (inactive) in assay [14].
